Screens: PubChem BioAssay, National Center for Advancing Translational Sciences (NCATS)
A selection: hits, their analogues and other compounds. The true share with any hit is near 2.8%.
POLI inh: blocks human DNA polymerase iota activity. Potency, µM (series often up to 115 µM), actives largely listed as inhibitors. hit rate 1% among 390,000. Q9UNA4. Pol iota fluorescent replication assay, 10 min
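Pol iota at 10 nM preincubated 15 min with compounds at room temperature; reaction started with fluorescent substrate, 50 nM final. Fluorescence read kinetically at 0 and 10 min; buffer-only wells as negative control.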
Pol kappa inh-1: inhibitors of human DNA polymerase kappa | purified Pol kappa, fluorescent DNA synthesis assay, 10 min | Q9UBT6 | Potency, µM (highest dose often 107 µM), hits mostly inhibitors | hit rate 0.53% among 400,000
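Fluorescent qHTS in 1536-well format: enzyme (10 nM) and compound sat 15 min at room temperature before 50 nM substrate (final) was added. Signal taken at 0 and 10 min; no-enzyme buffer wells were negative controls.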
WRN inhibitor: WRN helicase (human) inhibition; WRN helicase unwinding, fluorescent forked duplex, kinetic; hit rate 0.46% among 360,000; AID 651768; Q14191; Potency, µM (series often up to 114 µM), hits mostly inhibitors; further: nearly all actives have a fitted effect of over 55% in size
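WRN at 20 nM final was preincubated with compound for 15 min at room temperature; reaction started with 100 nM forked duplex oligonucleotide carrying fluorophore and quencher plus 2 mM ATP (final). Unwinding followed kinetically by red fluorescence (ex 525/em 598 nm).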
Pol eta inh-1: blocks human DNA polymerase eta activity; Potency, µM (highest dose often 114 µM), usual class: inhibitors; recombinant Pol eta, fluorescent DNA replication assay; hit rate 1.2% among 390,000; Q9Y253; AID 588591
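Pol eta (10 nM) was preincubated with compounds for 15 min at room temperature, after which fluorescent replication substrate (50 nM final) was added to start the reaction. Fluorescence was read kinetically at 0 and 10 min.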
POLB inh: inhibitors of human DNA polymerase beta | Potency, µM (highest dose often 114 µM), hits mostly inhibitors | Pol beta primer extension/strand displacement, fluorescence kinetic | hit rate 1.3% among 340,000 | P06746 | AID 485314
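Pol beta (10 nM) was preincubated with compound for 15 min at room temperature. The reaction was then started with 50 nM substrate and read immediately and after a further 10 min at room temperature.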
PI5P4Ka inh: blocks human PI5P4K alpha kinase activity. PI5P4Kalpha enzyme, ADP-Glo luminescence, 60 min; active compounds read low. P48426. max response, %. hit rate 1.2% among 330,000; active means max response of -50% or lower; inconclusive means between -30% and -50%; inactive means -30% or higher; further: value at the top dose of about 77 µM
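Enzyme plus substrate dispensed, test compounds pinned in, then ATP (5 microM final) added. After 60 min at RT, ADP-Glo reagent 1 for 45 min and reagent 2 for 30 min preceded luminescence imaging.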
GALK confirm: galactokinase (human) inhibition, confirmation | Potency, µM (titrated, usually from 115 µM), most hits filed as inhibitors | hit rate 70% among 150 | purified GALK, Kinase-Glo ATP depletion luminescence | shares compounds with Pol eta inh-1
Redox cycling: generates H2O2 by redox cycling, flagging GALK artifacts | shares compounds with Pol eta inh-1 | Phenol red-HRP H2O2 redox cycling, absorbance 600 nm | Potency, µM (titrated, usually from 115 µM), usual class: inhibitors | hit rate 40% among 150
HEK293 tox: reduces HEK-293 cell viability in GALK counter-screen | shares compounds with Pol eta inh-1 | HEK-293 viability, ATP luminescence (CellTiter-Glo), 24/48 h | Potency, µM (top dose mostly 46.1 µM), hits mostly inhibitors | hit rate 10% among 170 | AID 2547
Pol kappa inh-2: confirmation of human DNA polymerase kappa inhibitors; shares compounds with Pol eta inh-1; purified Pol-kappa, fluorescent strand-displacement substrate; Potency, µM, actives largely listed as inhibitors; hit rate 76% among 920; AID 720501
Pol eta inh-2: confirmation of human DNA polymerase eta inhibitors; Pol eta primer extension, TAMRA/BHQ fluorescence, 10 min; Potency, µM, usual class: inhibitors; AID 720502; hit rate 64% among 2,600; shares compounds with Pol eta inh-1
Hits are given with their value; i = inactive; ? = inconclusive; nt = no result given; [ ] = another dose, or the depositor's remark. Unless noted, the call rests on the fitted dose curve; in most records, active means well fitted curve in the direction sought with a large enough effect; inconclusive means small, poorly fitted or top-dose-only effect, or another doubt; inactive means no such curve, though single readings can be large; an effect the other way counts as inactive or inconclusive.

SMILES | POLI inh | Pol kappa inh-1 | WRN inhibitor | Pol eta inh-1 | POLB inh | PI5P4Ka inh | Pol eta inh-2 | others
COc1cc(CCc2ccccc2)c(C(=O)O)c(O)c1CC=C(C)C | i | i | i | i | nt | i | nt
O=C(NCc1cccnc1)[C@@H]1CC=C[C@@H]2CCN(C3CCCCC3)C(=O)[C@@H]21 | i | i | nt | nt | nt | nt | nt
CC(C)CSC1=NSC2=NC(=O)/C(=C\c3coc4ccccc4c3=O)C(=N)N12 | ? | i | ? | 18µM | 45µM | ? | 76
O=C(NCc1ccccc1Cl)C1CCCN(c2ncnc3onc(-c4ccc(F)cc4)c23)C1 (stereo not drawn) | i | i | nt | i | i | nt | nt
COc1ccc(C2N=C(Nc3nc4ccccc4o3)NC3=C2C(=O)CC(C)(C)C3)cc1 (stereo not drawn) | i | i | nt | nt | nt | nt | nt | HEK293 tox=i
O=C(O)C1CC=CCC1C(=O)N1CCc2ccccc21 (stereo not drawn) | i | ? | i | ? | 20µM | i | ?
O=C1CC(c2ccc(O)c(O)c2)Oc2cc(O)cc(O)c21 (stereo not drawn) | 50µM | 16µM | ? | 22µM | ? | i | 76
O=C(CC1S/C(=N/N=C/c2ccco2)NC1=O)Nc1ccccc1 (stereo not drawn) | i | i | i | i | i | i | nt
O=C(Nc1nnc(C2CC2)s1)C1CC(=O)N(c2ccc3c(c2)OCCO3)C1 (stereo not drawn) | 45µM | ? | i | 20µM | ? | ? | ?
CC(C)c1nnc(NC(=O)C2CCCN2C(=O)Nc2cccc(Cl)c2)s1 (stereo not drawn) | i | i | i | i | ? | i | nt
Cc1ccc([N+](=O)[O-])cc1S(=O)(=O)Nc1ccc(C(=O)NCc2ccccn2)cc1 | ? | ? | i | ? | nt | ? | ?
Cn1cnc(S(=O)(=O)N2CCC(C(=O)Nc3ccc(Cl)c(C(F)(F)F)c3)CC2)c1 | i | i | nt | i | i | nt | nt
O=C(O)CCc1ccc(-c2cccs2)n1CCC(=O)O | ? | ? | i | 10µM | 22µM | i | ?
COc1ccc(CC(=O)Nc2cccc(-c3ccc4nnc(C)n4n3)c2)cc1 | i | i | i | i | i | i | nt
CCc1nnc2c3ccccc3nc(Nc3ccc(F)c(Cl)c3)n12 | i | i | nt | i | i | nt | nt
O=C(N/N=C/c1cccc([N+](=O)[O-])c1)c1nc2ccccc2c(=O)[nH]1 | i | i | i | i | i | i | nt
COc1cc(/C=c2\sc3nc(-c4ccncc4)nn3c2=O)ccc1OC(C)=O | nt | nt | nt | nt | i | nt | nt
CCN(CC)S(=O)(=O)c1ccc(/C=C/C(=O)OCC(=O)NCc2ccco2)cc1 | 35µM | ? | ? | 16µM | nt | -57 | ? | Pol kappa inh-2=42
C=CCNC(=O)Cc1ccc(S(=O)(=O)N2CCOCC2)s1 | i | i | i | i | nt | i | nt
CC(C)(C)NC(=O)C(CCc1ccccc1)n1c(=O)c(-c2cc3ccccc3[nH]2)nc2ccccc21 (stereo not drawn) | nt | nt | i | nt | nt | i | nt
O=[N+]([O-])c1ccc(O)c(/C=N/Nc2ccccn2)c1 | i | i | i | i | i | i | nt
CC1=C(C(=O)OC2CCCC2)C(c2ccccc2C(F)(F)F)CC(=O)N1 (stereo not drawn) | i | i | nt | i | i | nt | nt
N#C/C(=C\c1ccc(C(=O)O)cc1)c1nc2sc3c(c2c(=O)[nH]1)CCCC3 | ? | ? | ? | 20µM | 50µM | -50 | 30
CCOC(=O)/C(=C\c1ccc(N2CCC(c3ccccc3)=N2)cc1)C(C)=O | i | i | ? | ? | nt | i | ?
O=C1NN(c2ccc(Br)cc2)C(=O)/C1=C\c1ccc(O)cc1O | ? | i | i | i | i | ? | nt | GALK confirm=47µM;Redox cycling=i;HEK293 tox=i
SMILES | POLI inh | Pol kappa inh-1 | WRN inhibitor | Pol eta inh-1 | POLB inh | PI5P4Ka inh | Pol eta inh-2 | others
CC1(OC(=O)C2CCCC2)C(=O)C=C2C=C(c3ccsc3)N(Cc3ccco3)C=C2C1=O (stereo not drawn) | ? | 25µM | i | i | ? | ? | 2.4
Cc1cccc2c(/C=C/c3ccc(N(C)C)cc3)ccnc12 | ? | i | nt | nt | nt | nt | nt
O=C1CN(CCN2CC(=O)NC(=O)C2)CC(=O)N1 | i | i | nt | nt | nt | nt | nt
Cc1ccoc1C(=O)NCc1occc1C(=O)O | ? | ? | i | 6.3µM | i | i | 30
O=C1CCCC2=C1C1(CCCC1)N=C(Nc1nc3ccccc3o1)N2 | nt | nt | nt | nt | i | nt | nt | HEK293 tox=i
O=C(O)c1cn[nH]c1-c1cccc([N+](=O)[O-])c1 | 25µM | ? | ? | 20µM | i | i | 67
N#Cc1ccccc1NC(=O)C(=O)NCC(c1cccnc1)N1CCc2ccccc21 (stereo not drawn) | i | i | nt | i | i | nt | nt
CC(C)[C@H]1COCCS(=O)(=O)N1Cc1ccccc1 | i | i | i | i | nt | i | nt
O=C(O)c1cc([N+](=O)[O-])cc2c1C=Cc1ccccc1O2 | ? | ? | i[11.6 µM] | 28µM | 56µM | i | nt | Pol kappa inh-2=?
N#Cc1cc(N2CCCCC2)c([N+](=O)[O-])cc1C#N | i | i | i | i | i | i | nt
O=C(O)c1cc(-c2ccc(/C=N/Nc3ccc([N+](=O)[O-])cn3)o2)ccc1Cl | ? | i | ? | i | ? | -61 | 85 | Pol kappa inh-2=75
Cc1cc(C)c(C)c(S(=O)(=O)Nc2ccc3cn[nH]c3c2)c1C | i | i | i | i | nt | i | nt
COc1cc(/C=C2\C(=O)N(c3cccc(C(=O)O)c3)N=C2C)ccc1OCc1ccccc1 | nt | nt | 2.7µM | 32µM | nt | i | ?
N#C/C(=C(/O)COc1ccc(Cl)cc1)c1nc2ccccc2s1 | i | i | i | i | i | i | nt | GALK confirm=?;Redox cycling=i;HEK293 tox=i
COc1cc(/C=C2\C(=N)N3N=C(S(C)(=O)=O)SC3=NC2=O)ccc1OS(=O)(=O)c1ccc(C)cc1 | 20µM | ? | i[11.6 µM] | 31.6µM | 100µM | -80.3 | 47.8
O=C(C[n+]1cccc2ccccc21)c1ccc(F)cc1 | i | i | nt | nt | nt | nt | nt
CCCCCCCCC(=O)c1c(OC)oc(C=O)cc1=O | nt | nt | i[11.6 µM] | 22µM | nt | -84 | ? | Pol kappa inh-2=?
O=c1cc(-c2ccc(O)c(-c3c(O)cc(O)c4c(=O)cc(-c5ccc(O)cc5)oc34)c2)oc2cc(O)cc(O)c12 | 31.6µM | 79.4µM | ? | 17.8µM | i | -96.3 | 33.8
